Hit rate of the full screen: of about 69,000 compounds, about 8,600 (12%) showed an effect of 50% or more. Many of the other results were omitted from the sample, so strong results are more common in it than they were.

The test system of the experiment is Plasmodium berghei. The experiment is described as follows: Screen against P. berghei liver stage (PbLuc), transformed with Luciferase, at 10uM. The following applies: tested at 10 uM. It counts as functional, HepG2.
In the case of `c1cc2occc2c(N2CCCC(c3nncn3C3CC3)C2)n1` (centres undefined), the INHIBITION is 57.5%.

Take `O=C(O)[C@@H]1CN(C(=O)c2ccc(F)c(F)c2)C[C@H]1c1cccc(F)c1`: the INHIBITION was 65.7%.

As to `CC(C)c1nc(CN(C)Cc2ccc(F)cc2)cs1`, the INHIBITION is listed as 20.4%.

Consider `Cn1nc(C(=O)N2CCOCC2)cc1C(=O)Nc1c(Cl)cccc1Cl`, for which the INHIBITION amounted to 51.6%.

As to `COCC(=O)N1CCCC(c2noc3nc(C)cc(C(F)(F)F)c23)C1` (centres undefined), the INHIBITION is listed as 24.4%.

For `O[C@@]1(Cn2cnc(Cl)c2Cl)CCCN2CCCC[C@@H]21`, the INHIBITION worked out at 40.3%.

`CC(C)c1noc(CN(CCC2CCCCC2)CC(N)=O)n1`: the INHIBITION was 34%.

As to `CC(O)CN1CCC(CNCc2cccc(OC(F)(F)F)c2)CC1` (centres undefined), the INHIBITION amounted to 35.4%.

In the case of `Cc1nc(C)c(C(=O)Nc2ccc(-c3nnc(N(C)C)o3)cc2)o1`, the INHIBITION turned out to be 6.02%.

`CCc1nc2n(n1)CC(Nc1cc(C)nc3ncnn13)CC2` (centres undefined): the INHIBITION amounted to 3.95%.

On to `CCCN1CCCN(C(=O)C(CC)N2CCCC2=O)CC1` (centres undefined), for which the INHIBITION is -3.99%.

For the molecule `CN(C(=O)Cn1nc(-c2ccc(Br)cc2)ccc1=O)C1CCS(=O)(=O)C1` (centres undefined), the INHIBITION was -29.2%.

With `NC(=O)Cn1c(CO)cnc1SCC(=O)NCc1ccccc1Cl`, the INHIBITION was found to be -20.8%.

Consider `O=C1CC[C@H]2[C@H](CCN2S(=O)(=O)C2CC2)N1CCN1CCCC1`, for which the INHIBITION is 85.6%.

For `CCS(=O)(=O)N1CCc2c(cnc(-c3cccnc3)c2C(=O)O)C1`, the INHIBITION was found to be -1.26%.

For `O=C(CN1CCC(c2ccnn2CCO)CC1)NCc1ccco1`, the INHIBITION turned out to be 58.5%.

For the molecule `Cc1nc(C)n(C2CCCN(C(=O)COc3cccc(C#N)c3)C2)n1` (centres undefined), the INHIBITION is 22.3%.

As for `CSc1ccsc1C(=O)NS(=O)(=O)c1cccc(C#N)c1`, the INHIBITION was 16.9%.

As to `CN1CC(Nc2ccc(Br)cc2C#N)CCC1=O` (centres undefined), the INHIBITION was 58.9%.

With `Cc1nocc1C(=O)N1CCCC2(CCN(c3cnn(C)c3)C2=O)C1` (centres undefined), the INHIBITION is recorded as 38.5%.

For the molecule `CCOC(=O)C1(NCC(=O)Nc2cc(C)ccc2OC)CCCC1`, the INHIBITION is -35%.

For `Cc1nc2cc(C(=O)N3CCCC(n4ccnc4)C3)ccc2n1C` (centres undefined), the INHIBITION is reported as 33.3%.

As for `CCc1ncc2c(n1)CN(Cc1nc(-c3ccoc3)no1)CC2`, the INHIBITION is recorded as 27.8%.

With `O=c1[nH]c(-c2ccncc2)ncc1-c1ccnc(N2CCOCC2)n1`, the INHIBITION is 18.9%.

Regarding `c1ccc(N2CCCC3(CCN(Cc4cccs4)C3)C2)nc1` (centres undefined), the INHIBITION was determined as 44.9%.

For `Cc1nc(-c2ccc(S(=O)(=O)N3CCSC3)cc2)co1`, the INHIBITION was 39.6%.

On to `CC(C)NC1CCc2c(ccc(=O)n2CCN(C)C)C1` (centres undefined), for which the INHIBITION is listed as -33%.

Turning to `O=S(=O)(NC1=NCN(CCc2ccccc2)CN1)c1ccc(F)cc1`, the INHIBITION came to -4.52%.

Regarding `CC(C)O[C@H]1CN(C(=O)CCN2CCCCO2)C[C@@H]1O`, the INHIBITION came out at 57.6%.

With `CNC(=O)N1CCN(C(=O)N(C)C)CC2(CC(=O)N(C)C2)C1` (centres undefined), the INHIBITION is reported as 26.3%.

Turning to `Cn1ccc(C(=O)NCCOc2ccc3c(c2)OCO3)cc1=O`, the INHIBITION is reported as -3.54%.

With `COCC(=O)N[C@H](C(=O)NC(C)c1cc(C)ccc1C)C(C)C` (some centres undefined), the INHIBITION is 57.4%.

Take `O=C([C@H]1COC[C@H]2CN(C3CCOCC3)C[C@H]21)N1CCCO1`: the INHIBITION amounted to -1.83%.

`CNC(=O)[C@H]1C[C@@H]2CN(S(=O)(=O)c3ccccc3)C[C@@H]2N1C`: the INHIBITION is 30.1%.

As to `Cc1cc(Cl)ccc1NCC(=O)Nc1cc(C(C)(C)C)no1`, the INHIBITION stood at 24.7%.

Regarding `Nc1nc2c(c(=O)[nH]1)CCN(C(=O)c1ccccc1N1CCCC1)C2`, the INHIBITION amounted to 8.24%.

With `CS(=O)(=O)NC[C@@H]1OC[C@H]2CN(Cc3ccccc3)CC[C@H]21`, the INHIBITION is -54.9%.

Take `Fc1ccccc1CN1CCCN(c2ccc3cc[nH]c3n2)CC1`: the INHIBITION was determined as 70.4%.

As for `CCN(CCO)C[C@@H]1CN(c2cc(C(F)(F)F)cc(C)n2)C[C@@H]1CO`, the INHIBITION stood at 12.9%.

As to `CC(C)NC(=O)C1CCC2(CCN(Cc3cnn(C)c3)CC2)C1` (centres undefined), the INHIBITION is listed as -13.7%.

In the case of `CC(C)Cc1ncc2c(n1)CN(c1nc3ccccc3cc1CO)C2`, the INHIBITION was found to be 33.9%.

Regarding `CCS(=O)(=O)N1CCN(C(C)(C)CO)CC1`, the INHIBITION is listed as 11%.

Turning to `Cc1ccccc1CN1CCCN(C(=O)c2ccn(C)c(=O)c2)CC1`, the INHIBITION is given as -7.46%.

Consider `CC1CCN(C(=O)c2occc2COc2cccc(C#N)c2)CC1`, for which the INHIBITION was found to be -122%.

On to `O=C(CCc1nccs1)N1CCCC(n2cccn2)C1` (centres undefined), for which the INHIBITION is reported as 38.5%.

For the molecule `CCO[C@H]1C[C@@H](O)C12CCN(C(=O)CN1CCCCCC1=O)CC2`, the INHIBITION amounted to 24.3%.

As to `Cc1cccc(OCCC(=O)NCC2CN(C)CCO2)c1C` (centres undefined), the INHIBITION was -36.85%.

Take `CCNc1nnc(SC(C(=O)NCc2cccnc2)C(C)C)s1` (centres undefined): the INHIBITION was found to be -7.98%.

`N#Cc1ccc(C(=O)NCCCNc2ccc(C(F)(F)F)cn2)cc1`: the INHIBITION amounted to 42.7%.

In the case of `COc1ccccc1CN1CC(OC)CN(C(=O)CC(C)C)CC1=O` (centres undefined), the INHIBITION was found to be 4.82%.

Take `CO[C@H]1CCN(C(=O)c2cc(C)on2)C[C@@H]1Cc1ccccc1`: the INHIBITION was found to be 2.58%.

Consider `COc1cccc(C(O)CN2CCN(C(=O)CCC(C)C)CC2)c1` (centres undefined), for which the INHIBITION came to 55.4%.

For the molecule `Cc1cc(C(=O)Nc2ccn(CCCN3CCCC3)n2)c(C)o1`, the INHIBITION was 18.2%.

`N#Cc1ccc(CN2CCCC2Cn2cccn2)cc1` (centres undefined): the INHIBITION is reported as 9.14%.

These data come from ChEMBL document CHEMBL4513216, “Probing the Open Global Health Chemical Diversity Library for Multistage-Active Starting Points for Next-Generation Antimalarials” (ACS Infect Dis, 2020).
